Compounds with a hit are over-represented: about 0.41% of the library has one in this group of screens.
RmlC RmlD mix = RmlC/RmlD inhibition, mixture screen; inhibition, % at 5.5 µM; RmlC/RmlD coupled enzyme inhibition, 384-well mixture HTS; 110,000 tested, 0.39% active; in the data active = inhibition above about 30%, passing the limit was not always enough
YopH inh = inhibitors of Yersinia enterocolitica YopH tyrosine phosphatase. 140,000 tested, 0.16% active. fluorescence Ex485/Em525. inhibition, % (no concentration beside the values); in the data active = inhibition above about 50%
* = called active by the depositor; . = not tested or not shown; + = active, no number.

SMILES | RmlC RmlD mix | YopH inh
CCc1cc[n+](C2=C([O-])c3ccccc3C(=O)/C2=N\S(=O)(=O)c2cccs2)cc1 | . | 69*
CC(C)c1ccc(S(=O)(=O)/N=C2/C=C(Sc3ncn[nH]3)C(=O)c3ccccc32)cc1 | . | 101*
CC(=O)N1CCc2cc(S(=O)(=O)CCC(=O)Nc3c(C)n(C)n(-c4ccccc4)c3=O)ccc21 | -11 | -51
Cc1cc(N(CCO)CCO)ccc1C(c1ccc(N(CCO)CCO)cc1C)c1ccccc1Cl | . | 11
Cc1cc2c(N=NC(=O)CCc3ccccc3)c(O)[nH]c2cc1Br | . | -24
COc1ccc(Br)cc1C(=O)Nc1cc(C)cc(C)c1 | 5 | 24
CC(C)(Cl)C1Cc2cc3ccc(=O)oc3cc2O1 (stereo not drawn) | 35 | -32
COc1ccc(OC)c(NC(=O)CN2C(=O)c3ccccc3S2(=O)=O)c1 | 6 | -30
CC(CCc1ccccc1)NC(=O)COC(=O)C12CC3CC(CC(Br)(C3)C1)C2 (stereo not drawn) | . | -10
COc1ccc(/C=N/NC(=O)C(C)n2cnc3ccccc3c2=O)cc1OC (stereo not drawn) | . | 67*
C1CCc2nc3c(nc2C1)CCCC3 | -15 | .
CC(=O)Nc1ccc(S(=O)(=O)NCc2ccc(C(=O)NC(C)c3ccccc3)cc2)cc1 (stereo not drawn) | 6 | -35
Cc1ccc(S(=O)(=O)N2CCCOC2CNC(=O)C(=O)NCc2ccncc2)cc1 (stereo not drawn) | . | -12
COc1ccc(-c2nc3ccccn3c2/N=C/c2ccc(OC)c(OC)c2)cc1O | . | -13
O=C1C(Nc2cccc(O)c2)=C(N2CCCCC2)C(=O)c2ccccc21 | 39 | 81*
Cc1cc(OCC(=O)N(C)C)c2c(-c3ccccc3)cc(=O)oc2c1 | -8 | -37
COc1ccc(-c2c(C#N)c(N)nc3c2CCCCCC3)cc1OC | . | -25
Cc1ccc(S(=O)(=O)NC(=O)c2ccc(-c3ccc(C)c4ccccc34)o2)cc1 | -17 | -12
COCCn1c(SCC(=O)Nc2ccc(NC(=O)c3ccco3)c(OC)c2)nc2ccccc2c1=O | -12 | 6
CC1CN(S(=O)(=O)c2cccc(C(=O)OCc3cc(=O)oc4cc(O)ccc34)c2)CC(C)O1 (stereo not drawn) | 82* | 1
Cc1c(Cl)c(=O)oc2cc(OC(C)C)ccc12 | . | -15
Cc1cccn2c(=O)c3cc(C#N)c(=N)n(CC4CCCO4)c3nc12 (stereo not drawn) | . | -3
c1ccc(-c2nnc(SCCC3OCCCO3)o2)cc1 | . | -32
O=C1C(=O)c2c(C(=O)c3ccccc3)coc2-c2ccccc21 | -3 | 75*
Cn1c(-c2cccc3ccccc23)n[nH]c1=S | . | -36
SMILES | RmlC RmlD mix | YopH inh
CC(C)CCNC(=O)c1cc(-c2ccco2)nc2ccccc12 | 69 | 4
COCCNc1cc(C)c(C#N)c2nc3ccccc3n12 | 36* | -26
CC1(O)C(=O)C=C2C=C(c3ccc(C#N)cc3)OC=C2C1=O (stereo not drawn) | 10 | .
CCc1cc(=O)oc2cc(C)c(CN3CCCCC3)c(O)c12 | 10 | -42
Cc1nc(NC(=O)/C=C/c2ccccc2)sc1C(=O)Nc1ccc(Cl)cc1 | -15 | -32
O=C(O)c1ccc(NC2=C(N3CCOCC3)C(=O)c3ccccc3C2=O)cc1 | . | 76*
Cn1c(=O)c(N=O)c(N)n(Cc2ccccc2)c1=S | 2 | .
CCOC(=O)N1CCC(NC(=O)c2ccc3c(c2)N(C)CCS3)CC1 | 61* | -2
COc1ccc(NC(=S)Nc2ccc3nsnc3c2)cc1 | . | -22
C=C(C(=O)c1ccccc1)C(C)C(=C)C(=O)c1ccccc1 | . | 1
N#Cc1c(N)nc2c(c1-c1ccncc1)CCCCC2 | -14 | -32
COc1ccc(CN2C(=O)c3ccccc3C(/C=N\OCc3ccc(F)cc3)C2=O)cc1 (stereo not drawn) | 3 | 59*
O=C(CSCc1ccccc1Cl)Nc1c[nH]c(=O)[nH]c1=O | . | -13
COc1ccc(N2CSC3=C(C#N)C(c4cc(OC)ccc4OC)CC(=O)N3C2)c(OC)c1 (stereo not drawn) | 6 | 69*
O=C(CCl)NCc1c(Cl)cccc1-n1cccc1 | -17 | 2
O=S(=O)(c1ccc2ccccc2c1)N1CCC(c2nc(-c3ccncc3)no2)CC1 | 8 | 50*
COc1ccccc1-c1coc2c(CN3CCN(C)CC3)c(O)ccc2c1=O | 16 | -47
Nc1nnc2c(n1)CCCC2 | -6 | 52*
O=C(c1ccccc1)c1coc2ccc(O)c(Cl)c12 | -10 | -49
Cc1c(Br)cc(C(=O)OC2CCN(C)CC2)c(C)c1C | 8 | 54*
CCC(=O)Oc1ccc2c(C)c(Cl)c(=O)oc2c1 | + | -32
CC(C)c1ccccc1NC(=O)COC(=O)c1ccc(Cl)c(S(=O)(=O)N2CCCCCC2)c1 | . | -43
COc1cc(/C=N/NC(=O)Nc2cccc3nsnc23)cc(OC)c1OC | . | -36
